Results as given in PubChem BioAssay (NCATS).
The source made the active and inactive calls. The call rests on the fitted dose curve; in most records, active means well fitted curve in the direction sought with a large enough effect; inconclusive means small, poorly fitted or top-dose-only effect, or another doubt; inactive means no such curve, though single readings can be large; an effect the other way counts as inactive or inconclusive.

Assay: Cellular Toxicity (caspase-3) MRC-5 (AID 659);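 further: cells exposed to compound for 16 h at 37 °C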
Settings: MRC-5 cells, luminescence, normalized: DMSO 0%, 10 µM staurosporine 100%; series mostly up to 91.7 µM
Method in brief: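 Apoptosis readout in MRC-5 cells: luciferase light generated after caspase 3/7 cleaves a peptide-aminoluciferin substrate, measured post 16 hr compound incubation at 37 °C.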
For `Oc1ccc2cc(SSc3ccc4cc(O)ccc4c3)ccc2c1`, the outcome was “inactive”. For `Nc1ccc2cc3ccccc3cc2c1`, the outcome was “inactive”. In the case of `CN(C)c1ccc(C2(c3ccc(N(C)C)cc3)OC(=O)c3cc(N(C)C)ccc32)cc1`, the outcome is reported as “inactive”. In the case of `Cc1cc(Nc2ccc(O)cc2)ccc1N`, the outcome is reported as “inactive”. In the case of `CO[C@H]1/C=C/O[C@@]2(C)Oc3c(C)c(O)c4c(O)c(c5c(c4c3C2=O)NC2(CCN(CC(C)C)CC2)N=5)=NC(=O)/C(C)=C\C=C\[C@H](C)[C@H](O)[C@@H](C)[C@@H](O)[C@@H](C)[C@H](OC(C)=O)[C@@H]1C`, the outcome is reported as “inactive”. With `C=C(C)c1ccccc1` the outcome was “inactive”. For `Cc1ccc(S(=O)(=O)Oc2ccc(N=Nc3ccc(-c4ccc(N=Nc5c(O)ccc6cc(S(=O)(=O)O)cc(S(=O)(=O)O)c56)c(C)c4)cc3C)cc2)cc1`, the outcome was “inactive”. In the case of `O=C1OC2(c3cc(Br)c(O)c(Br)c3Oc3c2cc(Br)c(O)c3Br)c2c(Cl)c(Cl)c(Cl)c(Cl)c21`, the outcome is reported as “inactive”. With `ClC1=C(Cl)C(Cl)(Cl)C(Cl)=C1Cl` the outcome was “inactive”. In the case of `C=CC(=O)OCCOCCOC(=O)C=C`, the outcome is reported as “inactive”. In the case of `O=C1OC(O)C(C(Cl)Cl)=C1Cl` (stereo not drawn), the outcome is reported as “inactive”. With `CNc1ccc(O)cc1` the outcome was “inactive”. With `CC(=O)Nc1ccc(C(=O)CCl)cc1` the outcome was “inactive”. With `CCC(C)Nc1ccc(NC(C)CC)cc1` (stereo not drawn) the outcome was “inactive”. For `O=C=Nc1ccc(Cc2ccc(N=C=O)cc2)cc1`, the outcome was “inactive”. In the case of `c1ccc2c(c1)ccc1cc3c(ccc4ccccc43)cc12`, the outcome is reported as “inactive”. In the case of `c1ccc2c(c1)-c1cccc3c1c-2cc1ccccc13`, the outcome is reported as “inactive”. With `O=[N+]([O-])c1cc([N+](=O)[O-])c2ccc(S(=O)(=O)O)cc2c1O` the outcome was “inactive”. For `O=Cc1ccc(Cl)c(Cl)c1`, the outcome was “inactive”.

Assay: Cellular Toxicity (caspase-3) Mesangial (AID 660);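 further: combined caspase 3 and 7 activity read by Caspase-Glo luminescence; cells exposed to compound for 16 h before the caspase read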
Settings: mesangial cells, normalized: DMSO 0%, 100 µM tamoxifen 100%; at 91.7 µM (top of the series)
Method in brief: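 Caspase 3/7 activation measured by Caspase-Glo 3/7 luminescence (20 min, room temperature) following 16 h exposure of mesangial cells (1000/well); AC50 from Hill-equation fit, normalized to DMSO and 100 uM tamoxifen.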
In the case of `Oc1ccc2cc(SSc3ccc4cc(O)ccc4c3)ccc2c1`, the caspase-3 activation is reported as -1.21% (inactive). For `Nc1ccc2cc3ccccc3cc2c1`, the caspase-3 activation was -0.235% (inactive). With `CN(C)c1ccc(C2(c3ccc(N(C)C)cc3)OC(=O)c3cc(N(C)C)ccc32)cc1` the caspase-3 activation was 0.256% (inactive). With `Cc1cc(Nc2ccc(O)cc2)ccc1N` the caspase-3 activation was 23.2% (inactive). In the case of `CO[C@H]1/C=C/O[C@@]2(C)Oc3c(C)c(O)c4c(O)c(c5c(c4c3C2=O)NC2(CCN(CC(C)C)CC2)N=5)=NC(=O)/C(C)=C\C=C\[C@H](C)[C@H](O)[C@@H](C)[C@@H](O)[C@@H](C)[C@H](OC(C)=O)[C@@H]1C`, the caspase-3 activation is reported as 0.833% (inactive). With `Cc1cc(O)c(C(C)(C)C)cc1Sc1cc(C(C)(C)C)c(O)cc1C` the caspase-3 activation was 140% (active). For `C=C(C)c1ccccc1`, the caspase-3 activation was 0.545% (inactive). For `Cc1ccc(S(=O)(=O)Oc2ccc(N=Nc3ccc(-c4ccc(N=Nc5c(O)ccc6cc(S(=O)(=O)O)cc(S(=O)(=O)O)c56)c(C)c4)cc3C)cc2)cc1`, the caspase-3 activation was -0.709% (inactive). In the case of `O=C1OC2(c3cc(Br)c(O)c(Br)c3Oc3c2cc(Br)c(O)c3Br)c2c(Cl)c(Cl)c(Cl)c(Cl)c21`, the caspase-3 activation is reported as -1.97% (inactive). In the case of `ClC1=C(Cl)C(Cl)(Cl)C(Cl)=C1Cl`, the caspase-3 activation is reported as 0.653% (inactive). With `C=CC(=O)OCCOCCOC(=O)C=C` the caspase-3 activation was 0.177% (inactive). For `C/C=C1\C(=O)C[C@H]2[C@@H]3CCC4=CC(=O)CC[C@]4(C)[C@H]3CC[C@]12C`, the caspase-3 activation was 1.02% (inactive). With `CNc1ccc(O)cc1` the caspase-3 activation was -3.33% (inactive). With `CC(=O)Nc1ccc(C(=O)CCl)cc1` the caspase-3 activation was -4.19% (inactive). In the case of `CCC(C)Nc1ccc(NC(C)CC)cc1` (stereo not drawn), the caspase-3 activation is reported as -4.04% (inactive). For `O=C=Nc1ccc(Cc2ccc(N=C=O)cc2)cc1`, the caspase-3 activation was -0.349% (inactive). In the case of `c1ccc2c(c1)ccc1cc3c(ccc4ccccc43)cc12`, the caspase-3 activation is reported as 0.415% (inactive). With `CC/C(=C(\c1ccccc1)c1ccc(OCCN(C)C)cc1)c1ccc(O)cc1` the caspase-3 activation was -2.42% (inactive). With `c1ccc2c(c1)-c1cccc3c1c-2cc1ccccc13` the caspase-3 activation was -0.695% (inactive). For `O=[N+]([O-])c1cc([N+](=O)[O-])c2ccc(S(=O)(=O)O)cc2c1O`, the caspase-3 activation was 1.36% (inactive). For `O=Cc1ccc(Cl)c(Cl)c1`, the caspase-3 activation was -1.53% (inactive).

Assay: Cellular Toxicity (caspase-3) SK-N-SH (AID 661);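 further: cells exposed to compound for 16 hours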; further: potency means the concentration at half of the fitted maximal effect
Settings: SK-N-SH caspase-3 activation, qHTS; caspase-3 activation: at 91.7 µM (top of the series), DMSO as zero, staurosporine as full
Method in brief: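 Caspase 3/7 activation was read by luminogenic substrate cleavage after 16 hour treatment of SK-N-SH cells. Signal was scaled between DMSO and 10 uM staurosporine, and concentration-response data were fitted with the Hill equation for AC50.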
With `Oc1ccc2cc(SSc3ccc4cc(O)ccc4c3)ccc2c1` the caspase-3 activation was 10.2% (inactive). In the case of `Nc1ccc2cc3ccccc3cc2c1`, the caspase-3 activation is reported as -1.26% (inactive). In the case of `CN(C)c1ccc(C2(c3ccc(N(C)C)cc3)OC(=O)c3cc(N(C)C)ccc32)cc1`, the caspase-3 activation is reported as -0.0609% (inactive). With `Cc1cc(Nc2ccc(O)cc2)ccc1N` the caspase-3 activation was 12.7% (inactive). In the case of `CO[C@H]1/C=C/O[C@@]2(C)Oc3c(C)c(O)c4c(O)c(c5c(c4c3C2=O)NC2(CCN(CC(C)C)CC2)N=5)=NC(=O)/C(C)=C\C=C\[C@H](C)[C@H](O)[C@@H](C)[C@@H](O)[C@@H](C)[C@H](OC(C)=O)[C@@H]1C`, the caspase-3 activation is reported as 5.74% (inactive). For `C=C(C)c1ccccc1`, the caspase-3 activation was 0.438% (inactive). In the case of `Cc1ccc(S(=O)(=O)Oc2ccc(N=Nc3ccc(-c4ccc(N=Nc5c(O)ccc6cc(S(=O)(=O)O)cc(S(=O)(=O)O)c56)c(C)c4)cc3C)cc2)cc1`, the caspase-3 activation is reported as -0.915% (inactive). For `O=C1OC2(c3cc(Br)c(O)c(Br)c3Oc3c2cc(Br)c(O)c3Br)c2c(Cl)c(Cl)c(Cl)c(Cl)c21`, the caspase-3 activation was 0.172% (inactive). In the case of `c1cc(OCC2CO2)cc(OCC2CO2)c1` (stereo not drawn), the Potency is reported as 12.6 µM (active). For `C/C=C1\C(=O)C[C@H]2[C@@H]3CCC4=CC(=O)CC[C@]4(C)[C@H]3CC[C@]12C`, the caspase-3 activation was 1.31% (inactive). With `CNc1ccc(O)cc1` the caspase-3 activation was -7.58% (inactive). With `CC(=O)Nc1ccc(C(=O)CCl)cc1` the caspase-3 activation was -5.98% (inactive). In the case of `CCC(C)Nc1ccc(NC(C)CC)cc1` (stereo not drawn), the caspase-3 activation is reported as -5.96% (inactive). With `O=C=Nc1ccc(Cc2ccc(N=C=O)cc2)cc1` the caspase-3 activation was 0.0206% (inactive). For `c1ccc2c(c1)ccc1cc3c(ccc4ccccc43)cc12`, the caspase-3 activation was -0.556% (inactive). With `c1ccc2c(c1)-c1cccc3c1c-2cc1ccccc13` the caspase-3 activation was 2.25% (inactive). For `O=[N+]([O-])c1cc([N+](=O)[O-])c2ccc(S(=O)(=O)O)cc2c1O`, the caspase-3 activation was -1.51% (inactive). With `O=Cc1ccc(Cl)c(Cl)c1` the caspase-3 activation was 1.15% (inactive).
